Bioassay records (PubChem BioAssay)
Only some compounds are listed: those with a hit (about 12% of all), similar ones and a draw of the others.
G9a block: qHTS Assay for Inhibitors of Histone Lysine Methyltransferase G9a. Histone-lysine N-methyltransferase EHMT2 (Homo sapiens), Q96KQ7. AID 504332, 2011. Potency, µM (series often up to 102 µM), for the others: at the top dose activity, negative = inhibition, actives largely listed as inhibitors. G9a H3K9 monomethylation, AlphaScreen, 2 h. 350,000 compounds, 8.8% hits; further: on the % scale 0 is the no-effect control and ±100 the full control effect; nearly all actives have a fitted effect of over 75% in size
Target sequence (Q96KQ7 913-1193 limits assumed): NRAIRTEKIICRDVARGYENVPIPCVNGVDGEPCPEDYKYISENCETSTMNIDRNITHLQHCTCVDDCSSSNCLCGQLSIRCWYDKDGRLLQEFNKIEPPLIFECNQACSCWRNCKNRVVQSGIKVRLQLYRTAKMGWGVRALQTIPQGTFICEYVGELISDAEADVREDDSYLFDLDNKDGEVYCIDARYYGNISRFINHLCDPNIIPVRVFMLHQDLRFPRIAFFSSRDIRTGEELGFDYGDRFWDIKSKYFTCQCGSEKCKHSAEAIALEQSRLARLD
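Enzyme 20 nM + cpd, 15 min RT; add b-H3K9 pep 500 nM / SAM 20 uM; 2 h RT; anti-H3K9me1 Ab 0.5 ug/mL + SA donor / anti-rabbit acceptor beads 20 ug/mL each, 10 min; AlphaScreen read.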
L3MBTL1 inh: qHTS Assay for the Inhibitors of L3MBTL1; Lethal(3)malignant brain tumor-like protein 1 (Homo sapiens), Q9Y468; 230,000 compounds, 0.66% hits; Potency, µM (highest dose often 57.1 µM), for inactives: at the top dose activity, negative = inhibition, most hits filed as inhibitors; AlphaScreen L3MBTL1–H3K9me1 peptide binding; further: on the % scale 0 is the no-effect control and ±100 the full control effect; nearly all actives have a fitted effect of over 60% in size
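Displacement of a biotinylated histone H3(1-15) peptide monomethylated at Lys9 (75 nM) from L3MBTL1 (50 nM) was measured by AlphaScreen after a 30 min room-temperature compound incubation; cefsulodin titration served as intraplate control.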
JMJD2A Tudor: qHTS Assay for Inhibitors of JMJD2A-Tudor Domain | Potency, µM (titrated, usually from 114 µM), for the others: at the highest dose activity change, negative = inhibition, most hits filed as inhibitors | AID 504339, 2011 | 390,000 compounds, 4.4% hits | Lysine-specific demethylase 4A (Homo sapiens), O75164 | AlphaScreen JMJD2A-Tudor / H3K4me3 peptide binding; further: on the % scale 0 is the no-effect control and ±100 the full control effect; nearly all actives have a fitted effect of over 50% in size
BAZ2B inh: qHTS Assay for Inhibitors of BAZ2B. AlphaScreen BAZ2B-H3K14Ac peptide displacement. Potency, µM (highest dose often 114 µM), without a hit: at the highest dose activity change, negative = inhibition, actives largely listed as inhibitors. Bromodomain adjacent to zinc finger domain protein 2B (Homo sapiens), Q9UIF8. 360,000 compounds, 4.4% hits. AID 504333, 2011; further: on the % scale 0 is the no-effect control and ±100 the full control effect; nearly all actives have a fitted effect of over 60% in size
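In this displacement format the biotinylated H3(5-23) peptide acetylated at Lys14 serves as ligand at 50 nM, with BAZ2B at 50 nM in PBS pH 7.4 containing 0.01% Tween-20. Donor and acceptor beads are 10 ug/mL final.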
Sfp PPTase inh: qHTS Assay for Inhibitors of Bacillus subtilis Sfp phosphopantetheinyl transferase (PPTase) | 4'-phosphopantetheinyl transferase ffp (Bacillus subtilis), Q9F4F7 | Biochemical Sfp PPTase activity, qHTS | Potency, µM, inactives show largest response in the series, negative = inhibition, most hits filed as inhibitors | 310,000 compounds, 3.5% hits | AID 1490, 2009;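 further: the enzyme is Sfp with the accession as filed and its product quenches rhodamine fluorescence; 0% = enzyme reaction without inhibitor and -100% = no enzyme wells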
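After 15 min at room temperature with compound, 15 nM Sfp received 5 uM rhodamine-CoA plus 12.5 uM BHQ-2-ybbR (50 mM Hepes pH 7.6, 10 mM MgCl2). Rate came from the fluorescence difference over 30 min, ex 525/em 598 nm.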
HP1b binding inh: HTS for Inhibitors of HP1-beta Chromodomain Interactions with Methylated Histone Tails. Chromobox protein homolog 1 (Homo sapiens), P83916. 390,000 compounds, 0.56% hits. Potency, µM (titrated, usually from 114 µM), inactives show at the highest dose activity change, negative = inhibition, actives largely listed as inhibitors. AlphaScreen HP1-beta / biotin-H3K9me3 peptide binding; further: nearly all actives have a fitted effect of over 70% in size
Target sequence (P83916 whole entry, looked up): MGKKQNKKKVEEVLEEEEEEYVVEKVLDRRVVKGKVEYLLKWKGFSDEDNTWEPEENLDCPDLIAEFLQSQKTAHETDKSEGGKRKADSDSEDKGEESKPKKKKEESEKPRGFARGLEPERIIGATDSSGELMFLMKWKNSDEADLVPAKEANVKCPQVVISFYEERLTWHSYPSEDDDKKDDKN
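AlphaScreen: HP1-beta (50 nM) preformed 30 min with biotin-H3(1-18)K9me3 peptide (50 nM) in PBS pH 7.4, 0.01% Tween-20. Compound added for 30 min at RT, then streptavidin donor/nickel chelate acceptor beads (10 ug/mL) for 30 min.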
* hit, by the source's call; [ ] = remark or other dose. The call rests on the fitted dose curve; in most records, active means well fitted curve in the direction sought with a large enough effect; inconclusive means small, poorly fitted or top-dose-only effect, or another doubt; inactive means no such curve, though single readings can be large; an effect the other way counts as inactive or inconclusive. Potency means the concentration at half of the fitted maximal effect.

For S=C(NCc1ccc(Cl)cc1)NCc1ccco1 the results were G9a block -1%, JMJD2A Tudor -36%, BAZ2B inh -34%, Sfp PPTase inh -3% and HP1b binding inh -3%.
`CC1(C)C=C2C(=NN(c3ccccc3)C(N)=C2C#N)CO1` gave G9a block 6.3µM*, L3MBTL1 inh -7%, JMJD2A Tudor -30%, BAZ2B inh -38%, Sfp PPTase inh 45µM* and HP1b binding inh 39%.
Screening O=C(Nc1ccc2nn(-c3ccc(Cl)cc3)nc2c1)c1cc2ccccc2o1 returned G9a block -26%[59 µM], JMJD2A Tudor -11%, BAZ2B inh -2% and HP1b binding inh 15%.
For CC1=NOC(=O)/C1=C/c1ccc(O)c(Cl)c1 the results were G9a block 50µM*, JMJD2A Tudor -17%, BAZ2B inh 50µM*, Sfp PPTase inh -35% and HP1b binding inh 10%.
For CCSc1nnc(NC(=O)c2cccnc2Cl)s1 the results were G9a block -31%[59 µM], L3MBTL1 inh 4%, JMJD2A Tudor 8%[57.1 µM], BAZ2B inh -12%, Sfp PPTase inh 24% and HP1b binding inh 39%.
`CCN(CC)C(=S)NC(=O)c1ccc(F)cc1` gave G9a block inconclusive, L3MBTL1 inh 1%, JMJD2A Tudor -17%, BAZ2B inh inconclusive, Sfp PPTase inh 1% and HP1b binding inh 4%.
CCOc1cc(/C=C2\C(=O)N(Cc3ccco3)C(C)=C2C(=O)OC)ccc1O was read as G9a block 8.9µM*, L3MBTL1 inh -29%, JMJD2A Tudor 18µM*, BAZ2B inh 50µM*, Sfp PPTase inh 20µM* and HP1b binding inh 20µM*.
For COc1ccc(CN2C(=NC(=O)COc3ccccc3)SC3CS(=O)(=O)CC32)cc1 (configuration not stated) the results were G9a block 19%, JMJD2A Tudor -6%, BAZ2B inh inconclusive, Sfp PPTase inh 0% and HP1b binding inh 53%.
For CCOC(=O)c1cccc(-c2ccc(C=O)o2)c1 the results were G9a block -29%[59 µM], L3MBTL1 inh -14%, JMJD2A Tudor -14%, BAZ2B inh 7%, Sfp PPTase inh inconclusive and HP1b binding inh 18%.
`CCCCc1nnc(NC(=O)CN2C(=O)NC3(CCCCC3)C2=O)s1` gave G9a block -14%, JMJD2A Tudor 11%, BAZ2B inh 1%, Sfp PPTase inh 1% and HP1b binding inh 18%.
For COc1ccc(-n2c(C)cc(-c3csc(N)n3)c2C)cc1 the results were G9a block 8.9µM*, L3MBTL1 inh 1%, JMJD2A Tudor 45µM*, BAZ2B inh 45µM*, Sfp PPTase inh inconclusive and HP1b binding inh inconclusive.
Screening Cc1cccc2sc(N(CCCN(C)C)C(=O)c3ccc(S(=O)(=O)N4CCc5ccccc5C4)cc3)nc12 returned JMJD2A Tudor -28%, BAZ2B inh -18%, Sfp PPTase inh 3% and HP1b binding inh 3%.
CN(CC(=O)NCC1CCCCC1)CC(=O)Nc1ccc(F)cc1 was read as G9a block inconclusive, L3MBTL1 inh 2%, JMJD2A Tudor -14%, BAZ2B inh -5% and HP1b binding inh 29%.
Screening Cc1ccc(SC2=C(Sc3ccc(C)cc3)C(=O)c3ccccc3C2=O)cc1 returned G9a block 2.8µM*, L3MBTL1 inh inconclusive, JMJD2A Tudor 3.5µM*, BAZ2B inh 3.5µM*, Sfp PPTase inh 7.1µM* and HP1b binding inh 3.5µM*.
`Cc1cc(C)cc(NC(=O)c2ccc(Cn3nc(C)c(Cl)c3C)o2)c1` gave G9a block -12%[59 µM], L3MBTL1 inh -3%, JMJD2A Tudor -6%, BAZ2B inh 5%, Sfp PPTase inh -4% and HP1b binding inh 32%.
CSc1cccc(NC(=O)/C=C/c2ccco2)c1 was read as G9a block 28µM*, JMJD2A Tudor -30%, BAZ2B inh inconclusive, Sfp PPTase inh 56µM* and HP1b binding inh -17%.
For Cc1cccc(-c2nn(-c3ccccc3)cc2CNCCO)c1 the results were JMJD2A Tudor 10µM* and HP1b binding inh inconclusive.
Screening COc1ccc(-n2c(SCc3ccc([N+](=O)[O-])cc3)nnc2-c2ccccc2)cc1 returned G9a block inconclusive, L3MBTL1 inh -26%, JMJD2A Tudor inconclusive, BAZ2B inh inconclusive, Sfp PPTase inh -3% and HP1b binding inh -2%.
For CCCN1CCN(CCCNC(=O)c2ccc3c(c2)sc2nc(-c4ccc(OCC)cc4)cn23)CC1 the results were G9a block inconclusive, JMJD2A Tudor inconclusive, BAZ2B inh 28µM* and HP1b binding inh -17%.
CC1(C)C(=O)Nc2ccccc2N1C(=O)COC(=O)C1CCCCC1 was read as G9a block 7%[59 µM], JMJD2A Tudor -6%, BAZ2B inh 4%, Sfp PPTase inh 14% and HP1b binding inh 28%.
Screening O=c1n(Cc2ccc(Cl)cc2)nc2n1-c1ccccc1OC2 returned G9a block 9%[59 µM], JMJD2A Tudor -9%, BAZ2B inh -16% and HP1b binding inh 21%.
CC1(c2ccc3c(c2)OCCO3)NC(=O)N(CC(=O)Nc2ccccc2SCC#N)C1=O (configuration not stated) was read as G9a block inconclusive, L3MBTL1 inh 2%, JMJD2A Tudor -9%, BAZ2B inh -12% and HP1b binding inh 37%.
CC(C)C[C@@H](CC(=O)N[C@@H](CCCN)CC(=O)N[C@@H]1CCCC[C@H]1C(=O)N[C@H](CC(=O)N[C@@H](CCC(=O)O)CC(=O)O)CC(C)C)NC(=O)[C@@H]1CNCC[C@H]1N was read as Sfp PPTase inh -22%.
Screening O=C(CSc1ncnc2nc[nH]c12)c1ccccc1 returned G9a block inconclusive, L3MBTL1 inh 28%, JMJD2A Tudor -33%, BAZ2B inh inconclusive, Sfp PPTase inh 16µM* and HP1b binding inh 27%.
`Cc1ccc(CNC(=O)CS(=O)Cc2nc(-c3ccccc3C)oc2C)cc1` (configuration not stated) gave G9a block 50µM*, JMJD2A Tudor -18%, BAZ2B inh -31%, Sfp PPTase inh 12% and HP1b binding inh 18%.
Screening COc1ccc(OCC(=O)NC(=S)NNC(=O)COc2ccc(Br)cc2Cl)cc1 returned G9a block 1.6µM*, L3MBTL1 inh 5%, JMJD2A Tudor 8.9µM*, BAZ2B inh -8%, Sfp PPTase inh 22µM* and HP1b binding inh inconclusive.
